Reference: PubChem BioAssay (Tox21)
Where “and” joins values, the source holds several entries; their conditions need not be identical. Equal values may be shown once. Records with an inconclusive call do not appear. Entries that show only a call come without a potency. A structure can be active in one record and inactive in another. Calls of active or inactive are those of the source. Unless noted, calls follow the shape of the dose curve; as a rule, active = well fitted curve in the direction sought with a large enough effect in the repeat runs; inconclusive = weak or mixed curves; inactive = no such curve, though single readings can be large; an effect the other way counts as inactive or inconclusive.

What was measured:
[1] = A CellTox Green Cytotoxicity Assay to monitor cytotoxicity in HEK293 cells - 8 hour (AID 1224884); also: nearly all actives have a fitted effect of over 35% in size; also: potency is read from the fitted curve at half-maximal effect
In short: (§1)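 Read-out: fluorescence of a cell-impermeant cyanine dye staining DNA of dead cells, proportional to cytotoxicity. HEK293, 600 cells/well with reagent, compound (23 nL DMSO) added after 5 h; reads at 0, 8, 16, 24, 32, 40 h.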

[2] = qHTS RealTime-Glo MT Cell Viability Assay in HepG2 cells - 16 hour (AID 1224885); also: nearly all actives have a fitted effect of over 50% in size; also: potency is read from the fitted curve at half-maximal effect
In short: (§2)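 Viability was tracked continuously by NanoLuc luminescence from prosubstrate reduced by living HepG2 cells, at successive time points over 40 h of compound exposure. Cells with reagent were preincubated 5 h at 37 °C before compound addition.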

[3] = qHTS RealTime-Glo MT Cell Viability Assay in HEK293 cells - 24 hour (AID 1224886); also: nearly all actives have a fitted effect of over 50% in size; also: potency is read from the fitted curve at half-maximal effect; as to activity change, negative = cytotoxicity: top concentration of the series differs between compounds
In short: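 Viability tracked continuously by luminescence as live cells reduce a prosubstrate for NanoLuc; HEK293 cells preincubated 5 h, compound-treated at 37 C, and read at 0, 8, 16, 24, 32 and 40 h.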

[4] = qHTS RealTime-Glo MT Cell Viability Assay in HEK293 cells - 8 hour (AID 1224887); also: nearly all actives have a fitted effect of over 50% in size; also: potency is read from the fitted curve at half-maximal effect; as to activity change, negative = cytotoxicity: top concentration of the series differs between compounds
In short: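 Luminescence readout at each listed time point; HEK293, 600 cells/well, RealTime-Glo MT reagent added with cells; compounds pinned (23 nL in DMSO) after 5 h at 37 C; continuous culture at 37 C.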

[5] = qHTS RealTime-Glo MT Cell Viability Assay in HepG2 cells - 0 hour (AID 1224889); also: nearly all actives have a fitted effect of over 50% in size
In short: as §2

[6] = A CellTox Green Cytotoxicity Assay to monitor cytotoxicity in HepG2 cells - 8 hour (AID 1224890); also: nearly all actives have a fitted effect of over 45% in size; also: potency is read from the fitted curve at half-maximal effect
In short: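 HepG2, 600 cells/well premixed w/ CellTox Green; 5 h settle, 37 C/5% CO2; pintool cpd add (DMSO); 37 C, 40 h; fluorescence read at 0, 8, 16, 24, 32, 40 h.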

[7] = qHTS assay to identify small molecule antagonists of the estrogen receptor alpha (ER-alpha) signaling pathway using the BG1 cell line in the presence of 0.1 nM 17-beta-estradiol - cell viability counter screen (AID 1259241); also: nearly all actives have a fitted effect of over 40% in size; also: potency is read from the fitted curve at half-maximal effect
In short: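 The cell line endogenously expresses full-length ER-alpha and carries four EREs driving luciferase. Cells are cultured 5 days hormone-free, treated 22 hr with compounds and 0.1 nM estradiol, then viability is read by fluorescence.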

[8] = qHTS assay to identify small molecule phospholipidosis (PLD) inducers (AID 1259344; active = well fitted curve in the direction sought with a large enough effect; an effect the other way counts as inactive or inconclusive)
In short: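 Image-based: LipidTOX Red pit count/intensity per well and per cell; HepG2, 24 h compound at 37 C, PFA fixation, Hoechst counterstain.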

[9] = qHTS assay to identify small molecule HDAC inhibitors (AID 1259364);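 also: wild-type HCT-116 cells with endogenous class I/II HDAC activity; top concentration of the series differs between compounds; nearly all actives have a fitted effect of over 45% in size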
In short: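 HCT-116 (wild type), 1,500 cells/well, overnight; compound 2 hr 37C 5% CO2; HDAC-Glo I/II reagent 30 min RT; luminescence readout.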

[10] = qHTS assay to identify small molecule agonists of the sonic hedgehog signaling (Shh) pathway (AID 1259368; calls by dose curve;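 also: NIH/3T3-derived 3T3Gli1-Luc cells carrying a stable Gli1-driven firefly luciferase reporter; series mostly up to about 92 µM; nearly all actives have a fitted effect of over 15% in size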)
In short: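 Read-out: firefly luciferase luminescence from a Gli1 response element reporter stably integrated in NIH/3T3-derived 3T3Gli1-Luc cells, measured 30 min at room temperature after reagent addition. Compound exposure lasted 24 hr at 37 C, 5% CO2.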

[11] = qHTS assay to identify small molecule antagonists of the sonic hedgehog signaling (Shh) pathway (AID 1259369; calls by dose curve; also: nearly all actives have a fitted effect of over 45% in size; also: potency is read from the fitted curve at half-maximal effect)
In short: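 Luminescence readout: firefly Luc under Gli1 response element in 3T3Gli1-Luc cells (NIH/3T3 clone). Antagonist mode, stimulation by conditioned medium; compound exposure 24hr at 37 C, 5% CO2.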

[12] = qHTS assay to identify small molecule antagonists of the androgen receptor (AR) signaling pathway using the MDA cell line in the presence of 0.5 nM R1881 - cell viability counter screen (AID 1259242); also: nearly all actives have a fitted effect of over 45% in size; also: potency is read from the fitted curve at half-maximal effect
In short: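 Live-cell protease fluorescence, CellTiter-Fluor, 30 min at 37C. Cells: MDA-kb2, 3,000/well, preincubated 5 hr. Compounds plus 0.5 nM R1881 final, 16 hr, 37C, 0% CO2.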

[13] = target: Estrogen receptor (Homo sapiens) (UniProt P03372); experiment: qHTS assay to identify small molecule antagonists of the estrogen receptor alpha (ER-alpha) signaling pathway using the BG1 cell line in the presence of 0.1 nM 17-beta-estradiol (AID 1259244); also: nearly all actives have a fitted effect of over 50% in size; also: potency is read from the fitted curve at half-maximal effect
Chain of Estrogen receptor (Homo sapiens) (P03372 whole entry, looked up): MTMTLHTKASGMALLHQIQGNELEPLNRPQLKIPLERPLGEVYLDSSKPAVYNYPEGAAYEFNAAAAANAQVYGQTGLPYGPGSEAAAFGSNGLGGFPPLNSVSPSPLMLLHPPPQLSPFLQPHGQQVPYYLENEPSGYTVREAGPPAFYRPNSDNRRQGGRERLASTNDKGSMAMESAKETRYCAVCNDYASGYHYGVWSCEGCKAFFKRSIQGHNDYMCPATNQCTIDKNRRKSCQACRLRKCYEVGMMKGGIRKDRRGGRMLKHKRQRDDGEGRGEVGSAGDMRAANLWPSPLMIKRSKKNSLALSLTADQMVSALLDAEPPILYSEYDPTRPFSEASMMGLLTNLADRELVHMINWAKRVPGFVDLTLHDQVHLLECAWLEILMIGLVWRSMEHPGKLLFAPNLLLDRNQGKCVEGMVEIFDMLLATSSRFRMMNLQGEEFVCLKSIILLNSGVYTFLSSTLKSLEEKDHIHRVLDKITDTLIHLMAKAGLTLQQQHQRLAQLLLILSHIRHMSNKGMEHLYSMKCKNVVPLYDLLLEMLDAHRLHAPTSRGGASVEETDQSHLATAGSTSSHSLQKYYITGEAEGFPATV
In short: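 Luminescence after ONE-Glo (30 min, room temperature) measured ERE-luciferase activity in VM7Luc4E2 cells treated 22 h with compound and 0.1 nM final 17beta-estradiol as stimulator.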

[14] = qHTS assay to identify small molecule HDAC inhibitors - cell viability counter screen (AID 1259365); also: nearly all actives have a fitted effect of over 50% in size; also: potency is read from the fitted curve at half-maximal effect; as to activity change, negative = cytotoxicity: series mostly up to about 92 µM
In short: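 Viability readout: CellTiter-Glo luminescence. Wild-type HCT-116 cells, 2hr compound treatment following overnight attachment at 37 C.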

[15] = qHTS assay to identify small molecule antagonists of the sonic hedgehog signaling (Shh) pathway - cell viability counter screen (AID 1259367); also: nearly all actives have a fitted effect of over 55% in size; also: potency is read from the fitted curve at half-maximal effect
In short: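 Tox21 library chemicals were tested on a Gli1-Luc NIH/3T3 clone (2,000 cells/well) stimulated by conditioned medium; viability was quantified as fluorescence from CellTiter-Fluor reagent added at 23 hr.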

[16] = A CellTox Green Cytotoxicity Assay to monitor cytotoxicity in HEK293 cells - 16 hour (AID 1224888); also: nearly all actives have a fitted effect of over 35% in size; also: potency is read from the fitted curve at half-maximal effect
In short: as §1

[17] = qHTS assay to identify small molecule agonists of the sonic hedgehog signaling (Shh) pathway - cell viability counter screen (AID 1259366); also: nearly all actives have a fitted effect of over 50% in size; also: potency is read from the fitted curve at half-maximal effect
In short: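 Viability measured fluorometrically (CellTiter-Fluor, 1hr, 37C) in 3T3 Gli1-Luc reporter cells after 23hr compound exposure within a 24hr incubation at 37C/5% CO2.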

[18] = target: Estrogen receptor beta (Homo sapiens) (UniProt Q92731); experiment: qHTS assay to identify small molecule agonists of the estrogen receptor beta (ER-beta) signaling pathway (AID 1259377; active = well fitted activation curve with a large enough effect in the signal ratio in the repeat runs, not every such curve was filed as active; the % refers to the signal ratio)
Chain of Estrogen receptor beta (Homo sapiens) (Q92731 whole entry, looked up): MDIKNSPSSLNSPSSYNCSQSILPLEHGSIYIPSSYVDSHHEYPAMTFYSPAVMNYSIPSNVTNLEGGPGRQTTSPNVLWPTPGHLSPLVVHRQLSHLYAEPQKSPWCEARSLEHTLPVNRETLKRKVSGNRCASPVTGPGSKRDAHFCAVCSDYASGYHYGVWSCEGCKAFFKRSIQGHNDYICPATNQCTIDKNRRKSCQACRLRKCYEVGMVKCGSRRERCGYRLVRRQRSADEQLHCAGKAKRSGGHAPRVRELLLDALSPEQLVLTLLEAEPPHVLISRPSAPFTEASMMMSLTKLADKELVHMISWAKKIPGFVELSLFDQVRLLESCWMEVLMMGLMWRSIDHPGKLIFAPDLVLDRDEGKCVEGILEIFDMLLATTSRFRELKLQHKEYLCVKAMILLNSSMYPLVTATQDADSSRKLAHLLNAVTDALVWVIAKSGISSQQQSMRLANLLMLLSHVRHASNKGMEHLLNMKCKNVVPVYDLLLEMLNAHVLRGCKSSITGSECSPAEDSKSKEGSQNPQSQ
In short: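 A UAS-controlled beta-lactamase reporter in ER-beta-UAS-bla HEK293T cells reports receptor activation. Compounds act for 16 hr at 37C in 2% charcoal-stripped serum, and a FRET substrate is read by fluorescence after 2 hours.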

[19] = target: Androgen receptor (Homo sapiens) (UniProt P10275); experiment: qHTS assay to identify small molecule antagonists of the androgen receptor (AR) signaling pathway using the MDA cell line in the presence of 0.5 nM R1881 (AID 1259243); also: nearly all actives have a fitted effect of over 50% in size; also: potency is read from the fitted curve at half-maximal effect
Chain of Androgen receptor (Homo sapiens) (P10275 whole entry, looked up): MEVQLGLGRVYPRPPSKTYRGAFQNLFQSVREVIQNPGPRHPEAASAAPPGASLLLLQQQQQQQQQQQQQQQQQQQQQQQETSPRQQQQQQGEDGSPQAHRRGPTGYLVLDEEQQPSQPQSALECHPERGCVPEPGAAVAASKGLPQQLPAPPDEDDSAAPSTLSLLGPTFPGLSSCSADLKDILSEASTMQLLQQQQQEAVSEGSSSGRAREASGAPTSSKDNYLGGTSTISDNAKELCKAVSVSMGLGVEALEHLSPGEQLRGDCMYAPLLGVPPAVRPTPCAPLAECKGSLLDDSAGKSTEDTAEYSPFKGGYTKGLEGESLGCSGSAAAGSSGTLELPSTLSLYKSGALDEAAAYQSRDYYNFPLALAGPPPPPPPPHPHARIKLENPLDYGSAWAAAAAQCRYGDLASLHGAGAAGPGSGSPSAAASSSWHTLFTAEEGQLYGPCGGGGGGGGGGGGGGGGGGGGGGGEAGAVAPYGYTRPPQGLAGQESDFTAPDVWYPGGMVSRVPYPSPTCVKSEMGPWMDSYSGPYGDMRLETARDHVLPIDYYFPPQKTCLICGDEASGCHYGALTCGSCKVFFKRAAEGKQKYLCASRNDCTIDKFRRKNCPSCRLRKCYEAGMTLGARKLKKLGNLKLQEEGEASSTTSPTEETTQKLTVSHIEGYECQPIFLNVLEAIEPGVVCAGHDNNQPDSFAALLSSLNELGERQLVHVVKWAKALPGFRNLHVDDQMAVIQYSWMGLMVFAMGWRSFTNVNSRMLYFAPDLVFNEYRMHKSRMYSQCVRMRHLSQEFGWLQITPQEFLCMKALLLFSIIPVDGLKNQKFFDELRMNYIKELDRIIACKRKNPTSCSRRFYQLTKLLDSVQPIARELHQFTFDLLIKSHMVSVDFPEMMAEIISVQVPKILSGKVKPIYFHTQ
In short: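 MDA-kb2, MMTV-luc (AR/GR elements); 3,000 cells/well; cpd + 0.5 nM R1881 final; 16 hr 37C, 0% CO2; ONE-Glo 30 min RT; luminescence.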

CC1CCC(C(C)C)C(OC(=O)c2ccccc2N)C1 (configuration not stated)
Potency [1]: 48.3 µM (active)
Potency [2]: inactive
Potency [3]: 34.2 µM (active)
Potency [4]: 34.2 µM (active)
Potency [5]: inactive
Potency [6]: inactive
Potency [7]: inactive
Potency [8]: inactive
Potency [9]: inactive
Potency [10]: inactive
Potency [11]: 26.9 µM (active)

BrC(Br)C(Br)(Br)Br
Potency [1]: inactive
Potency [2]: inactive
Potency [3]: 24.7 µM (active)
Potency [5]: inactive
Potency [6]: inactive
Potency [7]: inactive
Potency [12]: inactive
Potency [13]: inactive
Potency [9]: inactive
Potency [14]: inactive
Potency [15]: inactive
Potency [11]: 61.5 µM (active)

Cc1cc(C)cc(OP(=O)(Oc2cc(C)cc(C)c2)Oc2cc(C)cc(C)c2)c1
Potency [1]: inactive
Potency [2]: inactive
Potency [3]: inactive
Potency [4]: inactive
Potency [16]: inactive
Potency [5]: inactive
Potency [6]: inactive
Potency [7]: inactive
Potency [12]: inactive
Potency [13]: inactive
Potency [9]: inactive
Potency [14]: inactive
Potency [17]: inactive
Potency [11]: inactive
Potency [18]: inactive

CC(C)(C)C(O)C(Oc1ccc(-c2ccccc2)cc1)n1cncn1 (configuration not stated)
Potency [1]: inactive
Potency [2]: inactive
Potency [3]: 43.6 µM (active)
Potency [16]: inactive
Potency [5]: inactive
Potency [6]: inactive
Potency [7]: inactive
Potency [12]: inactive
Potency [19]: 30.6 µM (active)
Potency [9]: inactive
Potency [17]: 30.6 µM (active)
Potency [11]: 12.2 µM (active)

CCCCCCCCCCCCCC[P+](CCCCCC)(CCCCCC)CCCCCC (tested in a mixture with another compound)
Potency [1]: 24.6 µM (active)
Potency [2]: 49 µM (active)
Potency [3]: 6.92 µM (active)
Potency [4]: 13.8 µM (active)
Potency [16]: 17.4 µM (active)
Potency [6]: 43.7 µM (active)
Potency [12]: 19.3 µM (active)
Potency [13]: 3.86 µM (active)
Potency [9]: inactive
Potency [14]: 68.6 µM (active)
Potency [17]: 13.7 µM (active)
Potency [15]: 48.6 µM (active)
Potency [11]: 0.969 µM (active)

[Cl][Sn]([c]1ccccc1)([c]1ccccc1)[c]1ccccc1
Potency [1]: 2.33 µM (active)
Potency [2]: 2.93 µM (active)
Potency [3]: 0.262 µM (active)
Potency [4]: 0.737 µM (active)
Potency [16]: 2.33 µM (active)
activity change, negative = cytotoxicity [5]: 2.43% [at 15.8 µM] (inactive)
Potency [6]: 9.28 µM (active)
Potency [7]: 4.11 µM (active)
Potency [12]: 1.64 µM (active)
Potency [19]: 0.82 µM (active)
activity change, negative = inhibition [13]: -95.6% [at 19 µM] (inactive)
activity change, negative = inhibition [9]: -5.43% [at 19 µM] (inactive)
activity change, negative = cytotoxicity [14]: 26.2% [at 19 µM] (inactive)
Potency [17]: 0.231 µM (active)
Potency [15]: 0.366 µM (active)
activity change [10]: -11.2% [at 18.9 µM, stronger effect = higher value] (inactive)
Potency [11]: 0.206 µM (active)

CCCN(CCC)CCc1c[nH]c2ccccc12
Potency [1]: inactive
Potency [2]: inactive
Potency [3]: inactive
Potency [4]: inactive
Potency [16]: inactive
Potency [5]: inactive
Potency [6]: inactive
Potency [12]: inactive
Potency [13]: inactive
Potency [14]: inactive
Potency [17]: inactive
Potency [10]: inactive
Potency [11]: 67.7 µM (active)
Potency [18]: inactive

Clc1ccc(C(c2ccccc2Cl)C(Cl)(Cl)Cl)cc1 (configuration not stated)
Potency [1]: inactive
Potency [2]: inactive
Potency [3]: 49.3 µM (active) and inactive
Potency [4]: 49.3 µM (active) and inactive
Potency [16]: inactive
Potency [6]: inactive
Potency [7]: inactive
Potency [12]: inactive
Potency [13]: inactive
Potency [9]: inactive
Potency [14]: inactive
Potency [15]: inactive
Potency [10]: inactive
Potency [11]: inactive
Potency [18]: inactive

CCCCCCCCCBr
Potency [1]: inactive
Potency [2]: inactive
Potency [3]: inactive
Potency [4]: inactive
Potency [16]: inactive
Potency [5]: inactive
Potency [6]: inactive
Potency [12]: inactive
Potency [13]: inactive
Potency [9]: inactive
Potency [14]: inactive
Potency [15]: inactive
Potency [10]: inactive
Potency [11]: inactive

Oc1ccc(I)cc1
Potency [1]: inactive
Potency [2]: inactive
Potency [3]: inactive
Potency [4]: inactive
Potency [16]: inactive
Potency [5]: inactive
Potency [6]: inactive
Potency [7]: inactive
Potency [13]: inactive
Potency [9]: inactive
Potency [14]: inactive
Potency [17]: inactive
Potency [15]: inactive
Potency [10]: inactive

Cc1cccc(OP(=O)(Oc2cccc(C)c2)Oc2cccc(C)c2)c1
Potency [1]: inactive
Potency [2]: inactive
Potency [3]: inactive
Potency [4]: inactive
Potency [16]: inactive
Potency [5]: inactive
Potency [6]: inactive
Potency [7]: inactive
Potency [12]: inactive
Potency [9]: inactive
Potency [17]: inactive
Potency [15]: inactive
Potency [10]: inactive
Potency [11]: inactive
Potency [18]: inactive

C[C@@H]1O[C@@H](O[C@@H]2C=C3CC[C@@H]4[C@H](CC[C@]5(C)[C@@H](c6ccc(=O)oc6)CC[C@]45O)[C@@]3(C)CC2)[C@H](O)[C@H](O)[C@H]1O
Potency [1]: inactive
Potency [2]: inactive
Potency [3]: 0.0301 µM (active)
Potency [4]: inactive
Potency [16]: inactive
Potency [5]: inactive
Potency [6]: inactive
Potency [7]: inactive
Potency [12]: inactive
Potency [19]: inactive
Potency [17]: inactive
Potency [15]: inactive
Potency [11]: 16.8 µM (active)

CS(=O)(=O)c1ccc(C(=O)C2C(=O)CCCC2=O)c([N+](=O)[O-])c1
Potency [1]: 44.4 µM (active)
Potency [2]: inactive
Potency [3]: 25 µM (active)
Potency [4]: 21.4 µM (active)
Potency [16]: 44.4 µM (active)
Potency [5]: inactive
Potency [6]: 39.6 µM (active)
Potency [7]: inactive
Potency [12]: inactive
Potency [13]: inactive
Potency [8]: inactive
Potency [9]: inactive
Potency [14]: inactive
Potency [17]: inactive

CN(C)C(=S)S
Potency [1]: inactive
Potency [2]: inactive and 15.5 µM (active)
Potency [3]: 11.2 µM (active) and 1.73 µM (active) and 11 µM (active)
Potency [4]: inactive
Potency [16]: inactive
Potency [6]: inactive
Potency [7]: 43.3 µM (active)
Potency [9]: inactive
Potency [14]: inactive
Potency [17]: 12.4 µM (active) and 6.07 µM (active) and 4.86 µM (active)
Potency [15]: 7 µM (active) and 4.82 µM (active) and 54.5 µM (active)
Potency [10]: inactive
Potency [11]: 4.95 µM (active) and 962 nM (active) and 3.44 µM (active)
